Our source for the growth values is PubChem BioAssay (NCI).

This is part of a sample that, as a whole, favours compounds with a hit. Of some 83,000 tested, about 20% had one in any assay.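 Single-concentration screen, 48 h exposure, 96-well plates. Endpoint: percent growth. Below 10 = active.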 Values without a mark were called inactive. Calls of active or inactive are those of the source.

Common to all, as to test: NCI-60 one-dose screen, 48 h (100 = growth as untreated, 0 = no growth, -100 = all killed)
In one assay the test system is SK-MEL-2 melanoma. The settings on record: 10 µM unless noted.
In another assay the test system is EKVX NSCLC. The settings on record: 10 µM unless noted.
The next assay deals with SN12C renal. The settings on record: 10 µM unless noted.
In another assay the test system is UO-31 renal. The settings on record: 10 µM unless noted.
For a further assay, the system named is TK-10 renal. The settings on record: 10 µM unless noted.
Another assay relates to ACHN renal. The settings on record: 10 µM unless noted.
The test system of another assay is CAKI-1 renal. The settings on record: 10 µM.
The test system of the next assay is CCRF-CEM leukemia. The settings on record: 10 µM unless noted.
The test system of the next assay is MOLT-4 leukemia. The settings on record: 10 µM unless noted.
A further assay deals with SR leukemia. The settings on record: 10 µM unless noted.
The next assay relates to RPMI-8226 leukemia. The settings on record: 10 µM unless noted.
For a further assay, the system named is OVCAR-8 ovarian. The settings on record: 10 µM unless noted.
A further assay has as its system OVCAR-5 ovarian. The settings on record: 10 µM unless noted.
Another assay relates to OVCAR-4 ovarian. The settings on record: 10 µM unless noted.
A further assay deals with SK-OV-3 ovarian. The settings on record: 10 µM unless noted.
The subject of a further assay is IGROV1 ovarian. The settings on record: 10 µM unless noted.
The next assay has as its system OVCAR-3 ovarian. The settings on record: 10 µM unless noted.
The next assay has as its system HS 578T breast. The settings on record: 10 µM unless noted.
A further assay concerns NCI/ADR-RES ovarian. The settings on record: 10 µM unless noted.
Another assay concerns A498 renal. The settings on record: 10 µM unless noted.

`CCOc1c(C#N)c(Nc2ccc(S(N)(=O)=O)cc2)c(C#N)c2nnc(C)n12`: the growth in the assay with SK-MEL-2 melanoma was 101%; in the assay with EKVX NSCLC, 90.5%; with SN12C renal, 98.1%; with UO-31 renal it was 78.4%; in the assay on TK-10 renal, 125%; in the assay on ACHN renal, 90.2%. Also, the growth was 88.7% with CAKI-1 renal; 104% in the assay on CCRF-CEM leukemia; 104% in the assay on MOLT-4 leukemia; 100% in the assay with SR leukemia; 107% with RPMI-8226 leukemia; 99.4% with OVCAR-8 ovarian. Further, the growth in the assay with OVCAR-5 ovarian is 107%; in the assay on OVCAR-4 ovarian it was 117%; in the assay on SK-OV-3 ovarian, 102%; in the assay on IGROV1 ovarian, 101%; with OVCAR-3 ovarian, 114%; in the assay on HS 578T breast it was 102%. In addition, in the assay with NCI/ADR-RES ovarian, the growth is 105%.

As for `N/C(=N\OC(=O)CSc1nc2ccccc2s1)c1ccc2ccccc2c1`, the growth with SK-MEL-2 melanoma was 102%; in the assay with EKVX NSCLC it was 91.8%; in the assay on SN12C renal, 95.2%; with UO-31 renal, 78.6%; in the assay with TK-10 renal, 118%; in the assay on ACHN renal, 91%. In addition, the growth is 85.8% with CAKI-1 renal; 101% in the assay on CCRF-CEM leukemia; 99.2% with MOLT-4 leukemia; 117% in the assay on SR leukemia; 110% in the assay with RPMI-8226 leukemia; 98.8% with OVCAR-8 ovarian. Further, the growth in the assay on OVCAR-5 ovarian was 98.9%; in the assay with OVCAR-4 ovarian, 109%; with SK-OV-3 ovarian it was 101%; in the assay on IGROV1 ovarian it was 97.3%; with OVCAR-3 ovarian, 116%; in the assay on HS 578T breast, 105%. Besides, in the assay with NCI/ADR-RES ovarian, the growth is 104%.

As to `CN1CCN(c2ccc3c(C(N)=O)c(NC(=O)c4ccc(C(C)(C)C)cc4)sc3c2)CC1`, the growth in the assay with SK-MEL-2 melanoma was 97.4%; in the assay on EKVX NSCLC it was 85.2%; in the assay on SN12C renal it was 90%; in the assay with UO-31 renal it was 97.5%; in the assay on TK-10 renal it was 123%; in the assay on ACHN renal it was 96.4%. Moreover, the growth in the assay on CAKI-1 renal is 100%; with CCRF-CEM leukemia it was 53.3%; with MOLT-4 leukemia, 41.9%; in the assay with SR leukemia, 34.7%; in the assay on RPMI-8226 leukemia it was 20.1%; with OVCAR-8 ovarian it was 95.4%. The growth in the assay on OVCAR-5 ovarian was 81.1%; with OVCAR-4 ovarian, 92.3%; in the assay on SK-OV-3 ovarian, 107%; in the assay on IGROV1 ovarian it was 90.3%; with OVCAR-3 ovarian, 79.3%; in the assay on HS 578T breast it was 91.2%. The growth in the assay on NCI/ADR-RES ovarian was 85.9%.

With `Oc1ccc(CSc2nnc(-c3cnccn3)o2)c2cccnc12`, the growth is -2.52% (active) in the assay on SK-MEL-2 melanoma; 19.3% with EKVX NSCLC; 7.45% (active) in the assay on SN12C renal; 6.71% (active) in the assay on UO-31 renal; 35.3% in the assay with TK-10 renal; 0.457% (active) in the assay on ACHN renal. Also, the growth with CAKI-1 renal was 2.13% (active); with CCRF-CEM leukemia, 18.1%; in the assay on MOLT-4 leukemia it was 16.9%; in the assay with SR leukemia, 20.5%; in the assay on RPMI-8226 leukemia, 7.74% (active); in the assay with OVCAR-8 ovarian, 15.1%. Besides, the growth in the assay with OVCAR-5 ovarian is 36.9%; in the assay with OVCAR-4 ovarian, 36.6%; with SK-OV-3 ovarian it was 9.11% (active); in the assay with IGROV1 ovarian it was 23.4%; in the assay on OVCAR-3 ovarian, 11.9%; with HS 578T breast it was 19%. In addition, the growth with NCI/ADR-RES ovarian was 33%.

Turning to `N#C/C(=C\c1ccc(Cl)cc1Cl)C(N)=O`, the growth is 106% with SK-MEL-2 melanoma; 105% in the assay with EKVX NSCLC; 98.3% with SN12C renal; 94.4% in the assay on UO-31 renal; 102% with TK-10 renal; 101% in the assay on ACHN renal. The growth was 90.8% with CAKI-1 renal; 89.7% in the assay on CCRF-CEM leukemia; 109% with MOLT-4 leukemia; 80.5% in the assay with SR leukemia; 111% in the assay on RPMI-8226 leukemia; 106% in the assay with OVCAR-8 ovarian. Besides, the growth in the assay on OVCAR-5 ovarian is 99.7%; in the assay with OVCAR-4 ovarian, 107%; with SK-OV-3 ovarian, 107%; in the assay on IGROV1 ovarian, 102%; in the assay on OVCAR-3 ovarian it was 109%; in the assay with HS 578T breast, 99%. Moreover, the growth in the assay with NCI/ADR-RES ovarian was 107%.

On to `COc1ccc2c(c1)oc1c3[nH]c4ccccc4c3c3c(c21)C(=O)N(O)C3=O`, for which the growth is 70.8% with SK-MEL-2 melanoma; 92.5% in the assay on EKVX NSCLC; 40.5% with SN12C renal; 22.4% with UO-31 renal; 119% with TK-10 renal; 11.5% with ACHN renal. Moreover, the growth in the assay with CAKI-1 renal is 19.6%; in the assay with A498 renal, -1.48% (active); in the assay with CCRF-CEM leukemia, 6.73% (active); in the assay with MOLT-4 leukemia, -2.02% (active); with RPMI-8226 leukemia it was 28%; in the assay with OVCAR-8 ovarian, 48.4%. For the same compound, the growth in the assay with OVCAR-5 ovarian was 110%; with OVCAR-4 ovarian it was 77.9%; in the assay on SK-OV-3 ovarian, 39.1%; in the assay with IGROV1 ovarian, 41.2%; in the assay on NCI/ADR-RES ovarian, 59.6%.

On to `NS(=O)(=O)c1ccc(Nc2nc(N/N=C/c3ccc(F)cc3)nc(Nc3ccccc3)n2)cc1`, for which the growth was -9.45% (active) in the assay with SK-MEL-2 melanoma; 62.7% with EKVX NSCLC; 50.3% in the assay on SN12C renal; 66.2% with UO-31 renal; 1.71% (active) in the assay with TK-10 renal; 80.8% with ACHN renal. Also, the growth with CAKI-1 renal is 56.8%; in the assay on CCRF-CEM leukemia it was 20%; in the assay on MOLT-4 leukemia it was 21.8%; with SR leukemia, 57.7%; in the assay with RPMI-8226 leukemia, 50.6%; in the assay on OVCAR-8 ovarian it was 29.4%. Also, the growth in the assay with OVCAR-5 ovarian is 75.3%; with OVCAR-4 ovarian, 55.5%; in the assay with SK-OV-3 ovarian, 71.2%; in the assay with IGROV1 ovarian, 43.5%; with OVCAR-3 ovarian, 30.4%; with HS 578T breast, 40.6%. Moreover, the growth in the assay on NCI/ADR-RES ovarian is 95.6%.

Take `O=C(NNc1nc2cc(F)ccc2n2cncc12)c1cnccn1`: the growth in the assay on SK-MEL-2 melanoma was 36%; in the assay on EKVX NSCLC, 20.3%; in the assay with SN12C renal, 34.2%; in the assay with UO-31 renal it was 11.7%; in the assay with TK-10 renal it was 44%; in the assay with ACHN renal it was 9.12% (active). Also, the growth with CAKI-1 renal is 7.86% (active); in the assay with CCRF-CEM leukemia it was 14.4%; with MOLT-4 leukemia, 6.82% (active); in the assay with SR leukemia it was 17%; in the assay with RPMI-8226 leukemia it was 25.4%; in the assay on OVCAR-8 ovarian it was 21%. The growth in the assay on OVCAR-5 ovarian is 50%; in the assay on OVCAR-4 ovarian, 31.1%; in the assay on SK-OV-3 ovarian, 28.4%; in the assay on IGROV1 ovarian, 27.6%; in the assay on OVCAR-3 ovarian, 28.2%; with HS 578T breast it was 71.8%. Further, in the assay on NCI/ADR-RES ovarian, the growth was 12.2%.
